Most compounds without a hit are left out; they make up all but 1.1% or so of the library.
Rv3671c protease = Rv3671c (M. tuberculosis) protease inhibition. P9WHR9. inhibition, % at 5.96 µM. 0.048% of 320,000 active; in the data active = inhibition above about 38%;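 note: extracellular domain of Rv3671c used as enzyme; 0% = enzyme with DMSO and 100% = no enzyme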
Mtb UGM inh = Mtb UDP-galactopyranose mutase inhibition; purified UGM, fluorescence polarization probe displacement; inhibition, % at 10 µM; 0.06% of 320,000 active; in the data active = inhibition above about 10%, passing the limit was not always enough; inconclusive = no clear call, values can overlap the other calls
Mtb bLac sens = beta-lactam sensitization of Mtb H37Rv; inhibition, % at 25 µM; 0.27% of 330,000 active; M. tuberculosis H37Rv growth with meropenem, percent inhibition;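 note: growth measured after seven days incubation then overnight dye step; 0% = bacteria only wells and 100% = bacteria with antibiotic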
RecA intein inh = blocks M. tuberculosis RecA intein splicing | cell-free RecA intein splicing, fluorescence | 0.75% of 290,000 active | P9WHJ3 | inhibition, % (test concentration not listed); in the data active = inhibition above about 30%; inconclusive = no clear call, values can overlap the other calls;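 note: 0% = vehicle wells and 100% = reference inhibitor control wells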
Target sequence (P9WHJ3 whole entry, looked up): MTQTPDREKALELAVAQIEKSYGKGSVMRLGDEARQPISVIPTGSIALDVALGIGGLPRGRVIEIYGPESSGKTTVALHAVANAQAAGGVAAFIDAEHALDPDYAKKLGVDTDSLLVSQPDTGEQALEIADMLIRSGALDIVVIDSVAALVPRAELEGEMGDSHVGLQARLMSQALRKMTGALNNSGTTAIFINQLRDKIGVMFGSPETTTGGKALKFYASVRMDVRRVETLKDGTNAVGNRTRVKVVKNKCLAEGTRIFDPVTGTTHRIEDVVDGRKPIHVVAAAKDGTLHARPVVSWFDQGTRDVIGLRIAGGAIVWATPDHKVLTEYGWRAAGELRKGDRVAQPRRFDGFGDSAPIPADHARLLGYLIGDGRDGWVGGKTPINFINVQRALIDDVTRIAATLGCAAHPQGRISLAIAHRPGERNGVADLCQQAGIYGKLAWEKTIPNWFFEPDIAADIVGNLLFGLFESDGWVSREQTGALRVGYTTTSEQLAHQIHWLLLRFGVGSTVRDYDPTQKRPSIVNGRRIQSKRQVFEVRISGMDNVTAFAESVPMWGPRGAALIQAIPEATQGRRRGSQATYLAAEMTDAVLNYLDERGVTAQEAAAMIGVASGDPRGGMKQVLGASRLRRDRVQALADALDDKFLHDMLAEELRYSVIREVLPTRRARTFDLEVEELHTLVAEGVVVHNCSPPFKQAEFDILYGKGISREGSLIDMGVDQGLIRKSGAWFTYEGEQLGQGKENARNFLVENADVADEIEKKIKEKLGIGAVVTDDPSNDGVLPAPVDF
SSB-PriA inh = inhibitors of Klebsiella pneumoniae PriA binding to SSB C-terminal tail; AlphaScreen SSBct-PriA binding, biotinylated peptide; inhibition, % at 33 µM; 0.6% of 430,000 active; AID 1272365; in the data active = inhibition mostly above about 37%, no sharp cut-off; inactive = mostly below about 20%;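 note: plate controls were negative control peptide for no effect and reference peptide for full effect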
GFP chromophore = counter-screen GFP chromophore formation inhibition. shares compounds with RecA intein inh. cell-free GFP chromophore formation, fluorescence. EC50, µM. 83% of 2,100 active
* marks the source's active call; other numbers are inactive results; ? = inconclusive; . = not tested or not shown. Unless noted, the rule behind the calls is not given here.

SMILES	Rv3671c protease	Mtb UGM inh	Mtb bLac sens	RecA intein inh	SSB-PriA inh	GFP chromophore
CC(C)(C)c1cnnn1-c1ccc(C=O)cc1	5.3	-4.5	-8.8	-1.6	-12.5	.
CCOC(=O)CS(=O)(=O)c1nc(-c2ccc(F)cc2)cc(C(F)(F)F)n1	-11.5	-0.6	95.6	73.6*	-14.4	6.04*
C/C(CC(=O)Nc1cc(C)ccn1)=N\NC(=O)c1ccccc1C	-7.5	1.3	6.9	50.0*	.	33.9*
CCN(CC)CCN(C(=O)c1ccnn1C)c1nc2ccc(OC)cc2s1	.	.	.	.	6.0	.
CCCc1[nH]nc2c1C(c1ccoc1)C(C#N)=C(N)O2 (stereo unspecified)	1.5	0.5	3.6	61.2*	5.0	18.8*
COc1ccc(C=NNC(=O)c2[nH]c(C)c(C(=O)NN=Cc3ccc(OC)cc3)c2C)cc1	.	.	.	.	-15.4	.
Cc1cc(=O)n(CCCc2ccccc2)[nH]1	-57.9	-1.8	-12.3	91.9*	-11.1	8.02*
CCCN(C(=O)Cn1ncc2c([nH]c3ccccc32)c1=O)c1ccccc1C	1.1	-0.4	2.4	-1.4	-5.1	.
O=C1C=C(N2CCCCC2)c2ccccc2C1=O	-105.1	-0.4	-3.6	97.8*	15.4	1.98*
O=C(NC1CC(=O)N(c2ccc(F)cc2)C1)N(CCO)Cc1ccccc1 (stereo unspecified)	.	.	.	.	-11.0	.
O=C(CSc1ncnc2c1nnn2-c1ccc(F)cc1)NCC1CCCO1 (stereo unspecified)	1.5	-2.8	92.0	38.3*	-14.1	8.91*
COc1ccc(C2C(C#N)=C(N)Oc3n[nH]c(C)c32)cc1Cn1cc([N+](=O)[O-])cn1 (stereo unspecified)	-6.0	2.5	-0.2	76.2*	3.3	11.7*
COC(=O)c1nc(-c2ccc3c(n2)C(=O)C(N)=C(OC)C3=O)c(N)c(-c2ccc(OC)c(OC)c2O)c1C	-51.8	1.6	65.5	93.6*	27.6	0.845*
COc1ccc(C=NN2C(=O)C3C4C=CC(CC4)C3C2=O)c(OC)c1 (stereo unspecified)	.	.	.	.	-7.6	.
CCCCCC(=O)Cc1cc(O)cc2c1C(=O)Oc1cc(O)c(C(=O)O)c(CCCCC)c1O2	-44.4	4.5	-5.3	66.3*	8.1	7.25*
CCc1ccc2nc(N(CCN(C)C)C(=O)c3ccc(OC)c(OC)c3)sc2c1	.	.	.	.	16.0	.
COCCN1CCCc2ccc(NC(=O)c3ccccc3Cl)cc21	.	.	.	.	35.0	.
COc1ccc(Nc2cnn(-c3nc4ccccc4s3)c(=O)c2Cl)cc1	-3.4	0.0	22.5	47.4*	5.1	6.74*
O=c1cc(-c2ccccc2)oc2cc(O)ccc12	.	.	.	.	-1.1	.
Cc1ccc(SC(=O)c2c(C)noc2-c2cc(C)on2)cc1	1.5	0.9	-1.1	61.4*	-8.1	25.7*
CC(O)(CNC(=O)Cc1cccs1)C1CC1 (stereo unspecified)	.	.	.	.	-7.0	.
COc1cc(C(c2c(C)[nH][nH]c2=O)c2c(C)[nH][nH]c2=O)cc(Cl)c1O	0.8	-1.6	0.1	88.1*	-8.7	0.741*
CSc1ccc(NC(=O)c2ccc(S(=O)(=O)N3CCc4ccccc4C3)cc2)cc1	.	.	.	.	-17.0	.
C=CCn1c(N)c(C(=O)Nc2cccc(C)c2)c2nc3ccccc3nc21	-4.2	-0.9	14.6	34.4*	-45.6	24.2*
Cc1cccc(OCC(O)CN)c1 (stereo unspecified)	.	.	.	.	-2.0	.
SMILES	Rv3671c protease	Mtb UGM inh	Mtb bLac sens	RecA intein inh	SSB-PriA inh	GFP chromophore
N#Cc1c(N)nc(SCC(=O)c2ccc(Br)cc2)c(C#N)c1-c1cccs1	.	.	.	.	-22.0	.
CNC(=S)NN=Cc1ccc(-c2ccc(Cl)c([N+](=O)[O-])c2)o1	.	.	.	.	-11.8	.
Cc1ccc(N(C(=O)CCl)C(C(=O)NC2CCCCC2)c2cccnc2)cc1C (stereo unspecified)	-9.7	0.1	43.4	71.6*	-3.8	2.57*
O=C(CCl)Nc1cccc(Oc2ccccc2)c1	-0.9	-0.8	95.5	64.8*	-6.3	35*
Cc1[nH]nc2c1C(c1c[nH]c3ccccc13)C(C#N)=C(N)O2 (stereo unspecified)	0.7	3.9	1.4	90.1*	7.7	7.55*
COc1cc(C(c2c(C)[nH][nH]c2=O)c2c(C)[nH][nH]c2=O)ccc1OS(=O)(=O)c1ccc(C)cc1	-6.5	-1.7	-4.7	98.0*	-15.2	0.442*
COC(=O)N1CCc2ccc(NC(=O)c3cccn(C)c3=O)cc2C1	.	.	.	.	-9.0	.
COC(=O)c1cccc(Nc2nn3c(=O)c4cc(OC)c(OC)cc4nc3s2)c1	.	.	.	.	-20.0	.
Cc1nn(-c2ccccc2)c2c1C1(C(=O)N(C(C)C)c3ccccc31)C(C#N)=C(N)O2 (stereo unspecified)	3.4	-0.6	60.5	81.4*	1.8	11.9*
COc1ccccc1OC(=O)C1OC2OC(C)(C)OC2C2OC(C)(C)OC12 (stereo unspecified)	.	.	.	.	-1.0	.
COc1ccc2[nH]c3c(Cl)ncnc3c2c1	-2.1	0.8	4.2	76.2*	-5.4	>38
COc1ccc(S(=O)(=O)Nc2cc(SCC(=O)O)c(O)c3ccccc23)cc1	-143.2	-1.3	8.2	96.4*	-29.9	0.651*
CCOc1ccccc1CNc1ccc(O)cc1	.	.	.	81.6*	10.3	23.5*
Cc1c(CNS(=O)(=O)c2ccccc2F)sc2nc(-c3ccc(F)cc3)cn12	.	.	.	.	36.0*	.
Cc1cc(NCCc2ccccc2)n2ncc(-c3ccccc3)c2n1	.	.	.	.	-64.0	.
O=C(CCSc1nnc2ccccn12)Nc1ccc(-c2nc3ccccc3s2)cc1	.	.	.	.	-12.0	.
COc1cc(C2C(C#N)=C(N)Oc3n[nH]c(C)c32)cc2c1OCO2 (stereo unspecified)	-4.2	-0.2	-8.5	92.5*	-2.3	4.94*
COC(=O)c1c(C)oc2ccc(N(C(=O)c3ccncc3)S(=O)(=O)c3ccc(C)cc3)cc12	-22.8	0.0	5.2	12.4	-7.2	.
Clc1ccccc1-c1ccc(C=NNc2nncc(-c3ccccc3)n2)o1	.	.	.	.	-3.6	.
O=C(C(c1ccccc1)c1ccccc1)N1CCN(c2nc3c(Cl)cccc3s2)CC1	.	.	.	.	4.0	.
CCc1[nH]nc2c1C(c1ccncc1)C(C#N)=C(N)O2 (stereo unspecified)	-8.1	3.8	7.3	25.4	0.0	.
Nc1ccc2nc(-c3ccccc3)[nH]c2c1	-1.5	1.5	-6.9	-4.5	16.2	.
O=C1c2ccccc2C(=O)C12OC(c1ccccc1)C1(C(=O)c3ccccc3C1=O)C2c1ccc([N+](=O)[O-])cc1 (stereo unspecified)	-12.0	2.9	3.4	1.7	-0.4	.
Cc1cc(C)c(S(=O)(=O)Nc2cc(SCC(=O)O)c(O)c3ccccc23)cc1C	-178.7	3.1	3.3	96.9*	8.1	0.869*
CCOc1ccc(CN2CCN(CC3=Cc4cccc(OC)c4OC3)CC2CCO)cc1 (stereo unspecified)	-3.6	0.7	-0.4	41.7*	14.4	>38
O=C(Nc1ccc2c(c1)CN(C(=O)c1ccco1)CC2)c1ccccc1C(F)(F)F	.	.	.	.	-1.0	.
CC(=NNC(=O)c1ccc(CN2CCOCC2)cc1)c1ccc(NC(=O)c2ccccc2)cc1	.	.	.	.	1.1	.
COC(=O)Cc1[nH]nc2c1C(c1ccc(O)c(OC)c1)C(C#N)=C(N)O2 (stereo unspecified)	4.2	-1.6	-2.6	76.8*	-0.9	30.9*

Screening results as filed in PubChem.
